# Columns and labels:
# [1] = biological target: T1, Methionyl-tRNA synthetase, putative (Leishmania donovani (strain BPK282A1)) (UniProt E9BF75); assay: Leishmania donovani Methionine tRNA synthetase (LdMetRS):v7. Dose response assay; type: functional; design: conc 80 nM, time 150 minutes
# T1 sequence (whole entry): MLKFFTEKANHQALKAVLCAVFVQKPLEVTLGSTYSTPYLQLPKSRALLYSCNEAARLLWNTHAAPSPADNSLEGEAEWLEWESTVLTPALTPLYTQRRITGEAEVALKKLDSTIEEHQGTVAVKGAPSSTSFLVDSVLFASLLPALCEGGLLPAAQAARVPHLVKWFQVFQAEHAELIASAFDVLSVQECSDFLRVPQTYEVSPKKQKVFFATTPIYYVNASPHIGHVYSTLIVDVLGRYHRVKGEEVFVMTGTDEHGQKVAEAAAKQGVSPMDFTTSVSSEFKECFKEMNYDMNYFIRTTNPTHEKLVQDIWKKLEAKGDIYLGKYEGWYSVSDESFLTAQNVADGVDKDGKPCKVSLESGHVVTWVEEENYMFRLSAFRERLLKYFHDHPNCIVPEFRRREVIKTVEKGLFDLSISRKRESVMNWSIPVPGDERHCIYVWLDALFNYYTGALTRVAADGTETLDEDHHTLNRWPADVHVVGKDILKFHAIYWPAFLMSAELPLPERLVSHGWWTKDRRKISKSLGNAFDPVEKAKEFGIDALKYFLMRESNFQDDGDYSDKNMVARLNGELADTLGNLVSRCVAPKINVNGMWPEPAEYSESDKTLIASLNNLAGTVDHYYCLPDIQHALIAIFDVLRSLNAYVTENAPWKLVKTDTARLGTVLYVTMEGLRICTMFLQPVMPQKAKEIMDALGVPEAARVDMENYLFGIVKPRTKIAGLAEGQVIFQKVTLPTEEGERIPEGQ
# [2] = biological target: AMP-activated protein kinase, AMPK (Homo sapiens) (UniProt P54646+O43741+P54619+Q9UGJ0+Q9Y478+Q13131+Q9UGI9); assay: AMP-dependent Kinase enzyme assay. An in vitro enzyme assay that detects ADP turnover that is directly proportional to AMPK activity. This uses naive AMPK that is activated during the assay with MK-8722; type: functional; design: scale not given: direction of the effect not stated beside the values; settings: 30 µM
smiles,measurement,setting,value
Cn1ncc2c(Nc3ccc(F)c(F)c3)nc(NCCO)nc21,PXC50,[1]; MAX_EFFECT 4.750593824,< 4
same,PXC50,[1]; MAX_EFFECT 5.660377358,< 4
same,PXC50,[1]; MAX_EFFECT 14.59227468,< 4
NC1CCOc2c(Cl)cc(Cl)cc21 (configuration not stated),PXC50,[1]; MAX_EFFECT 4.805491991,< 2.7
same,PXC50,[1]; MAX_EFFECT 6.273764259,< 3
same,PXC50,[1]; MAX_EFFECT 11.76470588,< 2.7
same,PXC50,[1]; MAX_EFFECT 23.54211663,< 3
Cn1ncc2c(NCCO)nc(Nc3cccc(O)c3)nc21,PXC50,[1]; MAX_EFFECT 5.386416862,< 4
same,PXC50,[1]; MAX_EFFECT 6.072106262,< 4
same,PXC50,[1]; MAX_EFFECT 8.167770419,< 4
NS(=O)(=O)c1cc(C(=O)O)cnc1Nc1cccc(C(F)(F)F)c1,PXC50,[1]; MAX_EFFECT 5.660377358,< 4
same,PXC50,[1]; MAX_EFFECT 10.0877193,< 4
same,PXC50,[1]; MAX_EFFECT 16.28498728,< 4
CCc1cccc(Nc2nc(NCCO)c3cnn(C)c3n2)c1,PXC50,[1]; MAX_EFFECT 6.404958678,< 4
same,PXC50,[1]; MAX_EFFECT 25.11013216,< 4
same,PXC50,[1]; MAX_EFFECT 42.00385356,< 4
Cn1ncc2c(NCCO)nc(Nc3ccc(O)cc3)nc21,PXC50,[1]; MAX_EFFECT 7.728337237,< 4
same,PXC50,[1]; MAX_EFFECT 8.34914611,< 4
same,PXC50,[1]; MAX_EFFECT 13.02428256,< 4
Cn1ncc2c(NCCO)nc(NCc3cccnc3)nc21,PXC50,[1]; MAX_EFFECT 7.969639469,< 4
same,PXC50,[1]; MAX_EFFECT 8.113207547,< 4
same,PXC50,[1]; MAX_EFFECT 12.78538813,< 4
Cn1ncc2c(NCCO)nc(NCc3cccc(F)c3)nc21,PXC50,[1]; MAX_EFFECT 8.142493639,< 4
same,PXC50,[1]; MAX_EFFECT 8.301886792,< 4
same,PXC50,[1]; MAX_EFFECT 9.649122807,< 4
NC(=O)c1cc(Nc2ncccc2S(N)(=O)=O)cc(C(F)(F)F)c1,PXC50,[1]; MAX_EFFECT 8.583690987,< 4
same,PXC50,[1]; MAX_EFFECT 8.863198459,< 4
same,PXC50,[1]; MAX_EFFECT 9.501187648,< 4
Cn1ncc2c(NCCO)nc(Nc3cccc(OC(F)(F)F)c3)nc21,PXC50,[1]; MAX_EFFECT 13.77672209,< 4
same,PXC50,[1]; MAX_EFFECT 18.02575107,< 4
same,PXC50,[1]; MAX_EFFECT 24.6628131,< 4
Cc1ncc(CCNc2nc(Nc3ccc(F)c(F)c3)nc3c2cnn3C)s1,PXC50,[1]; MAX_EFFECT 15.8490566,< 4
same,PXC50,[1]; MAX_EFFECT 21.03004292,< 4
same,PXC50,[1]; MAX_EFFECT 21.85273159,< 4
CCc1cccc(Nc2nc(NCCO)c3sccc3n2)c1,PXC50,[1]; MAX_EFFECT 17.21470019,< 4
same,PXC50,[1]; MAX_EFFECT 27.31277533,< 4
same,PXC50,[1]; MAX_EFFECT 37.39669421,< 4
Nc1cc2c(nn1)CCN(C(=O)c1csc(-c3cccs3)n1)C2,PXC50,[1]; MAX_EFFECT 19.04761905,< 4
same,PXC50,[1]; MAX_EFFECT 19.56521739,< 4
same,PXC50,[1]; MAX_EFFECT 20.14010508,< 4
Cn1ncc2c(NCCn3cccn3)nc(Nc3ccc(F)c(F)c3)nc21,PXC50,[1]; MAX_EFFECT 33.72921615,< 4
same,PXC50,[1]; MAX_EFFECT 37.33905579,< 4
same,PXC50,[1]; MAX_EFFECT 41.9729207,< 4
O=C(NCc1cnn2cccnc12)c1cccc(CC2CCNCC2)c1,PXC50,"[1]; BOTTOM 2.141206025, HILLSLOPE 1.62116593, MAX_EFFECT 62.52189142, TOP 100.0",4.14
same,PXC50,"[1]; BOTTOM 2.892347169, HILLSLOPE 1.976450586, MAX_EFFECT 93.87755102, TOP 100.0",4.43
same,PXC50,"[1]; BOTTOM 5.673984802, HILLSLOPE 1.822868055, MAX_EFFECT 90.57971014, TOP 100.0",4.44
same,Percent Effect,[2],2.98%
c1ccc(C2CCCN(c3cncc(-n4cccn4)n3)CC2)cc1 (configuration not stated),PXC50,"[1]; BOTTOM 2.059841181, HILLSLOPE 1.067052754, MAX_EFFECT 60.46065259, TOP 100.0",4.15
same,PXC50,"[1]; BOTTOM 3.016481369, HILLSLOPE 1.023719455, MAX_EFFECT 53.04659498, TOP 100.0",4.01
same,PXC50,"[1]; BOTTOM -1.1240017, HILLSLOPE 1.127395441, MAX_EFFECT 50.23923445, TOP 100.0",4.01
same,PXC50,[1]; MAX_EFFECT 41.25412541,< 4
same,PXC50,[1]; MAX_EFFECT 41.30434783,< 4

# Reference: ChEMBL document CHEMBL3988442, “University of Dundee, Small-Polar-MMV Screening Library” (2021)
